Measurements reported in PubChem BioAssay (NCI).
This is part of a sample that, as a whole, favours compounds with a hit. Of some 79,000 tested, about 15% had one in any assay. Cut-off read from the data, not from the text of the source: active = growth inhibition above about 70%; inactive = the rest.

Legend:
[1] = NCI Yeast Anticancer Drug Screen. Data for the rad50 strain (AID 155);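 note: 0% = growth of vehicle-only cultures of the same strain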; conditions: S. cerevisiae rad50 strain growth inhibition; at 50.0 µM; hits give high values
Outline: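 DNA repair mutant yeast, compound exposure, growth read-out; inhibition is taken relative to vehicle.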

[2] = NCI Yeast Anticancer Drug Screen. Data for the mec2-1 strain (AID 157); conditions: S. cerevisiae mec2-1 strain, at 50.0 µM, hits give high values
Outline: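 Each compound was tested on mec2-1 yeast, a strain altered in DNA damage repair or cell cycle control. Growth inhibition is reported relative to vehicle.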

[3] = NCI Yeast Anticancer Drug Screen. Data for the sgs1 mgt1 strain (AID 161);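 note: 0% = growth of cultures given vehicle only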; conditions: S. cerevisiae sgs1 mgt1 strain, at 50.0 µM, hits give high values
Outline: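 Mutant yeast exposed to compound; growth scored against vehicle-only wells.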

[4] = NCI Yeast Anticancer Drug Screen. Data for the cln2 rad14 strain (AID 165);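 note: 0% = growth equal to vehicle treated cultures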; conditions: S. cerevisiae cln2 rad14 strain, at 50.0 µM, hits give high values
Outline: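 Test compounds were added to cln2 rad14 yeast cultures; inhibition of growth was then determined by comparison with vehicle treatment.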

[5] = NCI Yeast Anticancer Drug Screen. Data for the bub3 strain (AID 167); conditions: S. cerevisiae bub3 mutant strain, at 50.0 µM, hits give high values
Outline: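 In this screen, a yeast mutant lacking normal mitotic checkpoint function is challenged with compound. Relative growth versus vehicle gives the inhibition value.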

[6] = NCI Yeast Anticancer Drug Screen. Data for the mlh1 rad18 strain (AID 175); conditions: S. cerevisiae mlh1 rad18 strain growth inhibition; at 50.0 µM; hits give high values
Outline: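 Inhibition values reflect reduced growth of mutant yeast versus vehicle-treated controls following compound exposure; the mutations affect DNA damage repair.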

Measured: growth inhibition

COc1ccc(-c2nnc(Cl)o2)cc1
inactive: [1] -1.95% | [2] 14.8% | [3] -6.75% | [4] -25.9% | [5] -21.1% | [6] -0.5%

CCC(CO)NC(=O)/C=C/c1ccccc1Cl (stereo unspecified)
inactive: [1] 7% | [2] 14.4% | [3] 1.55% | [4] 2.3% | [5] -0.7% | [6] 10.5%

O=C(/C=C\c1ccccc1)OCc1ccccc1CN1CCCCC1
inactive: [1] 15.7% | [2] 11.7% | [3] 17.2% | [4] 14.6% | [5] 10.4% | [6] 12.8%

CN1NC(c2ccccc2)NN(C)C1=S
inactive: [1] -19.8% | [2] -25.6% | [3] -12% | [4] -16.6% | [5] -4.45% | [6] 3.05%

O=C(CCCSCCCC(=O)NN=C1CCSCC1)NN=C1CCSCC1
inactive: [1] -0.9% | [2] -4.3% | [3] 10.8% | [4] 21.2% | [5] -7.85% | [6] -7.65%

O=NN(Cc1ccc(Cl)cc1)NC1=NCCN1
inactive: [1] 5.55% | [2] 14.3% | [3] 3.75% | [4] -3.65% | [5] 15.2% | [6] 29.6%

Cc1ccc([N+](=O)[O-])cc1NC(=O)C(=O)Cc1cc(=O)oc2cc(O)ccc12
inactive: [1] -4.85% | [2] -22.9% | [3] -28.3% | [4] 23.9% | [5] -16.1% | [6] -6.25%

CCOC1CCC(C(C)=O)C(C#N)(C#N)C1(C#N)C#N (stereo unspecified)
inactive: [1] 38.1% | [2] -9.55% | [3] -21.6% | [4] -7.35% | [5] -37.9% | [6] -42.5%

Cc1ccc(C2(O)CCCCC2)cc1
inactive: [1] -9.8% | [2] -8.45% | [3] -32% | [4] 26.2% | [5] -8.95% | [6] 7.1%

CCC(O)(Cc1ccc(OC)cc1)c1ccc(OC)cc1 (stereo unspecified)
inactive: [1] -33.1% | [2] -24.4% | [3] 14.8% | [4] 1.4% | [5] 11.7% | [6] -11.8%

COc1ccc(C(=O)CC(C#N)c2ccccc2Cl)cc1 (stereo unspecified)
inactive: [1] 19.8% | [2] 39% | [3] 41.2% | [4] 13.1% | [5] 64% | [6] 8.6%

Nc1nc(N)c2nnsc2n1
inactive: [1] 13.7% | [2] -5.05% | [3] 13.3% | [4] 16.6% | [5] 14.4% | [6] 2.9%

CC(C)(Oc1ccccc1)C(=O)Sc1c(-c2ccccc2)c(=O)n(-c2ccccc2)c(=S)n1-c1ccccc1
inactive: [1] 13.2% | [2] -14.8% | [3] -15.3% | [4] -5.4% | [5] -13.2% | [6] -6.95%

CC(C)(C)C(=O)OCN1CCOCC1
inactive: [1] -10.6% | [2] 10.9% | [3] 0.65% | [4] -47.8% | [5] -9.15% | [6] -10.2%

Cc1cc(Cl)cc(Cl)c1OCC(=O)O
inactive: [1] 6.3% | [2] -1.35% | [3] 4.4% | [4] -24.3% | [5] -1.75% | [6] 0.05%

CSCCC(NC(=O)NS(=O)(=O)c1ccc(C)cc1)C(=O)O (stereo unspecified)
inactive: [1] -4.3% | [2] -16.1% | [3] -2.3% | [4] 20.2% | [5] 6.45% | [6] 9.55%

COC(=O)Cc1nc2ccccc2o1
inactive: [1] 36.1% | [2] 9% | [3] 20.9% | [4] 37.9% | [5] 59.2% | [6] 31.5%

CC(O)C(=O)OCCOc1ccccc1 (stereo unspecified)
inactive: [1] 12.7% | [2] -6.3% | [3] -3.05% | [4] 5.5% | [5] -14.3% | [6] -140%

CC(C)CCCC(C)C1CCC2C3C(=O)C=C4CC(OC(=O)CCC(C)C)CCC4(C)C3CCC12C (stereo unspecified)
inactive: [1] -0.05% | [2] 11.9% | [3] 25.3% | [4] 19.8% | [5] -0.55% | [6] 0.25%

O=C1C(Nc2ccccc2)=C(c2ccccc2)C(=O)N1c1ccccc1
inactive: [1] 1.15% | [2] -7.55% | [3] 0.7% | [4] -46.2% | [5] -11.8% | [6] -10.8%

Cc1cc(S(=O)(=O)O)cc(C(C)(C)C)c1O
inactive: [1] -15.6% | [2] -11.4% | [3] 6.3% | [4] 6.25% | [5] -2.45% | [6] -20.6%
